Out of some 360,000 compounds screened, about 2,000 (0.56%) were called active. The entries come from a sample that favours actives as a whole. A number with no mark means an inactive call.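 Rule for the calls: active = activation above the average of all compounds screened plus 3 SD, cutoff fixed separately per campaign (cut at about 7.5% in these data); inactive = the rest.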
Test: FXN promoter activators, primary screen, cell-based, luciferase luminescence, HEK293 lucGAA850 (AID 540364);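 note: 0% = DMSO wells and 100% = 10 µM SAHA wells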
Settings: HEK293 lucGAA850 FXN promoter luciferase reporter, 24 h; at 6 µM; active compounds read high; percent of 10 µM SAHA response

| SMILES | activation |
| --- | --- |
| COc1ccc(OC)c(S(=O)(=O)N(C)CC(=O)N2CCN(c3ccccc3)CC2)c1 | -1.26% |
| COCOCCn1cc(CN2CCS(=O)(=O)N(Cc3ccc(-c4ccccc4)cc3)C(CC(C)C)C2=O)nn1 (centres undefined) | -0.25% |
| Cc1ccc(CC2(C)C(=O)Nc3ccc(OC(F)(F)F)cc32)cc1 (centres undefined) | -1% |
| CN(c1ccccc1)c1nc(N)c([N+](=O)[O-])c(NCc2ccco2)n1 | 6.64% |
| CCOc1cc(S(=O)(=O)NCc2ccc3c(c2)OCO3)ccc1F | 1.09% |
| CC(=O)N1c2ccc(S(=O)(=O)N3CCCC(C(=O)Nc4cccc(F)c4)C3)cc2CC1C (centres undefined) | 1.26% |
| O=C1[C@H]2[C@@H](c3ccc(C(F)(F)F)cc3)N[C@]3(CCCN(Cc4ccc(Br)cc4)C3=O)[C@H]2C(=O)N1Cc1ccccc1 | -7.76% |
| O=[N+]([O-])c1ccc(C=Nc2ccc(Cl)cc2Cl)s1 | 9.39% (active) |
| O=C1COc2c1ccc(O)c2O | 1.71% |
| CCC(C)c1ccc(NC(=S)N2CCCC2)cc1 (centres undefined) | 2.31% |
| NC(=O)NCCCC(=O)O | 1.1% |
| COc1cccc(CNS(=O)(=O)c2cc3c(cc2C)n(C)c(=O)c(=O)n3C)c1 | -0.74% |
| Oc1ccccc1-c1cc(-c2ccc(Cl)cc2)n[nH]1 | 8.31% (active) |
| O=C(NCCCn1ccnc1)c1cc(-c2ccccc2)on1 | 20.8% (active) |
| CC1(C)CC(=O)CC2(C1)NCC(c1ccccc1Cl)c1c2[nH]c2ccccc12 (centres undefined) | -7.14% |
| COc1ccc(Cl)cc1NC(=O)CN(C)C(=O)CNC(=O)C12CC3CC(CC(C3)C1)C2 | 1.23% |
| Cc1cc(=O)oc(C)c1C(=O)NCCN(C)Cc1ccccc1 | 1.1% |
| Cc1ccc2c(c1)N(CC(=O)NCC1CCCO1)C(=O)CO2 (centres undefined) | 0.58% |
| CCN(C[C@H]1N[C@@](CC)(C(=O)OC)[C@H]2C(=O)N(Cc3ccccc3)C(=O)[C@@H]12)S(=O)(=O)c1ccc(C(F)(F)F)cc1 | 15.9% (active) |
| CC12CCC(=O)C=C1CCC1C2C(O)CC2(C)C1CCC2(O)C(O)CO (centres undefined) | 0.74% |
| Cc1ccc(S(=O)(=O)N(CCc2ccccc2)c2ccc3c(c2)C2CC3CCN2C(=O)OCc2ccccc2)cc1 (centres undefined) | 0.17% |
| Cc1cc(C)nc(S/C=C/C(=O)c2ccccc2)n1 | 14.6% (active) |
| O=C(CN(c1cc(C(F)(F)F)ccc1Cl)S(=O)(=O)c1ccccc1)NCc1cccnc1 | 8.32% (active) |

| SMILES | activation |
| --- | --- |
| O=C(Nc1ccc2c(c1)OCCO2)c1cnccn1 | 7.89% (active) |
| COc1cc(/C=N/Nc2nc3ccccc3s2)ccc1O | 8.92% (active) |
| CCCNC(=O)c1c(Cl)cnn1-c1ccc(C)cc1 | 7.7% (active) |
| COc1ccccc1CCNC(=O)c1cnccn1 | 2.62% |
| COc1ccc(-c2csc(Nc3cccc(C)n3)n2)cc1OC | 0.8% |
| CCC1(CC)Cc2ccccc2-c2nc(CCl)[nH]c(=O)c21 | 8.24% (active) |
| CCOC(=O)c1c(C)oc2cc(Br)c(OCC(N)=O)cc12 | -1.34% |
| Cc1ccc(NC(=O)c2sc3nc(N)c(C#N)cc3c2N)cc1 | 9.04% (active) |
| CC/C(=C(/c1ccccc1)c1ccc(OCC[N+](C)(C)C)cc1)c1ccccc1 | -0.77% |
| CN(N)c1nc(N2CCCC2)nc(N2CCCC2)n1 | 1.2% |
| Cc1nnc(SCCCn2c(N3CCCCC3)nc3c2c(=O)[nH]c(=O)n3C)s1 | 3.13% |
| COc1ccc(C2CC(=O)Nc3sc(=N)c4c(N)c(C#N)c(N)nc4c32)cc1OC (centres undefined) | 5.47% |
| CCc1nnc(NC(=O)CSc2nnnn2-c2cccc(C(C)=O)c2)s1 | 0.27% |
| COc1ccc(Nc2nc(NCc3ccco3)nc(N/N=C/c3ccccc3Cl)n2)cc1 | 0.27% |
| Oc1ccc(C2Nc3cccc4cccc(c34)N2)cc1 | 1.97% |
| CN(C(=O)c1ccccc1)c1nccnc1C#N | 1.95% |
| Cc1cccc(N2C(=O)N3[C@H](c4ccc(F)cc4)[C@@H]4C(=O)N(C5CCCCC5)C(=O)[C@@H]4[C@]3(Cc3ccccc3)C2=O)c1 | 5.49% |
| O=c1oc2ccccc2cc1-c1csc(Nc2ccc(O)cc2)n1 | 22.5% (active) |
| COc1ccccc1C1=Nc2cccc3cccc(c23)N1 | 11.7% (active) |
| Nc1nc(NCCCN2CCOCC2)nc(Nc2ccccc2)c1[N+](=O)[O-] | 0.67% |
| O=C(Nc1ccccc1N1CCCC1)c1ccc2ccccc2c1 | 1.86% |
| Cc1cccc(C(=O)Nc2nnc(S(=O)(=O)N3CCCCCC3)s2)c1 | -0.31% |
| CC(C)(C)NC(=O)C(c1ccco1)N(Cc1ccc2c(c1)OCO2)C(=O)Cn1nnc2ccccc21 (centres undefined) | -3.64% |

| SMILES | activation |
| --- | --- |
| Cc1cnc(C(=O)OCc2c(C)cc(C(C)(C)C)cc2C)cn1 | 1.56% |
| CC(=O)Nc1cccc(-c2nc3ccccc3s2)c1C | 1.28% |
| Cc1ccc(C(NC(=O)C2CCN(CCOc3ccc(Cl)cc3Cl)CC2)c2ccccn2)cc1 (centres undefined) | 1.16% |
| Cc1ccc(OCCCCc2c(C)n[nH]c2C)cc1 | 0.87% |
| COCC(C)n1c(SCc2ccc(C(=O)OC)o2)nc2ccccc2c1=O (centres undefined) | 2.64% |
| CC1(Cc2ccccc2C#N)C(=O)Nc2ccc(-c3ccc4[nH]ccc4c3)cc21 (centres undefined) | -5.44% |
| COc1cccc(-c2ccc(C#N)c(SCC(=O)NCCc3ccc(Cl)cc3)n2)c1 | 1.81% |
| COc1ccccc1-c1nnc(SCC(=O)N2CC(C)CC(C)C2)o1 (centres undefined) | 3.31% |
| Cc1ccc2cc(/C=N/Nc3ccc(C(=O)O)cc3)c(Cl)nc2c1 | 8.93% (active) |
| N#Cc1ccc(CSc2ncccn2)cc1 | 2.06% |
| O=S(=O)(c1ccccc1)N1CCc2ccccc21 | 1.28% |
| CN(C(=O)CN1CCN(c2cc(-c3ccc(OCc4ccccc4)cc3)ncn2)CC1)c1ccccc1 | -2.58% |
| COc1ccccc1N(CC(=O)Nc1ccc(C)cc1Cl)S(=O)(=O)c1cccs1 | 0.98% |
| N#CCSc1nc2c(c(=O)n1Cc1ccccc1)C1(CCCC1)Cc1ccccc1-2 | -0.71% |
| CCn1c(NCCc2ccc(OC)c(OC)c2)nc2c1c(=O)n(C)c(=O)n2C | -0.8% |
| O=C1[C@H]2[C@@H](c3ccc(Cl)cc3)N3C(=O)N(c4cccc(F)c4)C(=O)[C@@]3(Cc3ccccc3)[C@H]2C(=O)N1C1CCCCC1 | 8.92% (active) |
| CCNC(=O)N(CC)C[C@H]1N[C@@](CC)(C(=O)OC)[C@H]2C(=O)N(Cc3ccccc3)C(=O)[C@@H]12 | 0.95% |
| Cc1ccc(NC(=O)COc2ccc(/C=C3/NC(=O)NC3=O)cc2)cc1 | -1.99% |
| CCOc1ccc(S(=O)(=O)N2CCN(C(=O)c3oc4ccccc4c3C)CC2)cc1 | 1.62% |
| Cc1ccc(-n2nc(N)c3c(=O)oc(N(C)C)nc32)cc1 | -0.82% |
| Cc1[nH]c2ccccc2c1C(=O)C(C)Sc1nnc(C2CC2)o1 (centres undefined) | -0.9% |
| N#C/C(=C(\O)CCl)c1nnc2n1CCCCC2 | -0.95% |
| O=C(Nc1ccc2c(c1)OCCO2)c1ccoc1 | 0.23% |

| SMILES | activation |
| --- | --- |
| CC1(C(=O)NCc2cccc3ccccc23)CCN1Cc1ccc(-c2ccccc2)o1 (centres undefined) | 10% (active) |
| C[C@H]1CN([C@@H](C)CO)C(=O)CCCn2cc(nn2)CO[C@@H]1CN(C)S(=O)(=O)c1ccc(-c2ccccc2)cc1 | -1.7% |
| Cn1c(=O)n(C)c2cc(S(=O)(=O)N3CCCc4ccccc43)ccc21 | 7.64% (active) |
| Cc1ccc(C)c(OCCC(=O)OCC(=O)NC(=O)NCc2ccccc2)c1 | 1.32% |
| Cc1ccc(C2CC(c3cccc(C)c3)n3nc(N)nc3N2)cc1 (centres undefined) | -0.54% |
| S=C(NCCCc1cnc[nH]1)NCCCN(Cc1ccc(Cl)c(Cl)c1)c1ccc(Br)cn1 | -0.12% |
| C[C@H](CO)N1C[C@H](C)[C@@H](CN(C)S(=O)(=O)c2ccc(Oc3ccccc3)cc2)OCc2cn(nn2)CCCC1=O | -2.73% |
| COC(=O)C1CCN(CC(N)=O)CC1 | -1.4% |
| COc1ccc(CCNS(=O)(=O)c2cc3c(cc2C)NC(=O)CO3)cc1OC | -0.37% |
| Cc1noc(C)c1-c1ccc2ncnc(NC(C)c3ccco3)c2c1 (centres undefined) | 10.2% (active) |
| Cc1ccccc1N1CC(c2nc3ccccc3[nH]2)CC1=O (centres undefined) | -3.78% |
| COc1ccc(-n2nc(C(=O)NCC(=O)Nc3cccc(C)n3)c3ccccc3c2=O)cc1 | -0.56% |
| CC1(C(=O)NCc2ccc3c(c2)OCO3)CCN1C(=O)Cc1cccc2ccccc12 (centres undefined) | 0.09% |
| CC(=O)CCS(=O)(=O)c1ccc(C)c(C)c1 | 0.08% |
| COc1ccc(S(=O)(=O)NCCCCOc2ccc(Cl)cc2)cc1 | 1.56% |
| COC(=O)CCc1sc(Nc2ccc(Br)cc2)nc1-c1ccc(OC)cc1 | 2.66% |
| CCCS(=O)(=O)N1CCC(C(=O)NCCCN(C)Cc2ccccc2)CC1 | -0.04% |
| COc1cccc(CNc2nc(NCc3cccs3)nc3ccsc23)c1 | -1.3% |
| COc1cc(S(=O)(=O)N2CCN=C2c2ccccc2)ccc1Cl | 2.5% |
| O=C(NC(CC(=O)N1CCN(c2ccccc2)CC1)c1ccccc1)c1ccccc1Cl (centres undefined) | -0.04% |
